Records with an inconclusive call do not appear. Activity calls are given as the source filed them. How the source made its calls: active means hit-call score of the fitted dose curve at least 0.9, where 1 is the maximum; inconclusive means response in the unintended direction; inactive means score below 0.9.

Here are results for ten compounds from PubChem BioAssay AID2283123 (EPA ToxCast).

In the assay the target is rat CYP2E1, Cyp2e1 (gene 25086) (UniProt P05182). Kind of assay: NVS_ADME_rCYP2E1: NovaScreen (NVS) CYP450-related Enzyme Activity (ADME) Assay for rat CYP2E1. The procedure: NVS_ADME_rCYP2E1 is a biochemical, single-readout assay that uses extracted gene-proteins in a cell-free assay. Measurements were taken 1 hour after chemical dosing in a 96-well plate.NVS_ADME_rCYP2E1 is one of one assay component(s) measured or calculated from the NVS_ADME_rCYP2E1 assay. It is designed to make measurements of enzyme activity, a form of enzyme reporter, as detected with fluorescence intensity signals by Fluorescence technology.Data from the assay component NVS_ADME_rCYP2E1 was analyzed into 1 assay endpoint. This assay endpoint, NVS_ADME_rCYP2E1, was analyzed in the positive analysis fitting direction relative to Acetonitrile as the negative control and baseline of activity. Using a type of enzyme reporter, loss-of-signal activity can be used to understand changes in the enzymatic activity as they relate to the gene Cyp2e1. Furthermore, this assay endpoint can be referred to as a primary readout, because this assay has produced multiple assay endpoints where this one serves a enzymatic activity function. To generalize the intended target to other relatable targets, this assay endpoint is annotated to the cyp intended target family, where the subfamily is xenobiotic metabolism.
Sequence of rat CYP2E1, Cyp2e1 (gene 25086) (P05182 whole entry, looked up): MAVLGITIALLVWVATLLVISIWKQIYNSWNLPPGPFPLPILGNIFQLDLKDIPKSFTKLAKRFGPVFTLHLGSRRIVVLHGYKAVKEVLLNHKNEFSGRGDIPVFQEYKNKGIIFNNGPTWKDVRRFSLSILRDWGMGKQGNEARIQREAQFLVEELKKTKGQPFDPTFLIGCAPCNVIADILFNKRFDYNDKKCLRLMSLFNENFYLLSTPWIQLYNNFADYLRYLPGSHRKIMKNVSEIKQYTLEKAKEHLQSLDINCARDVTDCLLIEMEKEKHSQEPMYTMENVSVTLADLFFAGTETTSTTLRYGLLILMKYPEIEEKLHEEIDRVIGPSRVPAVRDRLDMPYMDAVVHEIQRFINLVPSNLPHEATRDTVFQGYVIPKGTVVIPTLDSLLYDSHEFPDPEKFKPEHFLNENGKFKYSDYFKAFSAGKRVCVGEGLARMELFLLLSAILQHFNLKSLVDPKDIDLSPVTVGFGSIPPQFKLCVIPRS
Binding assays used specific radioligands (tritiated, iodinated) with non-radioactive competitive displacement ligands in agonist or antagonist protocols (as indicated) and various reference compounds and inhibitors to titrate specific binding to receptors and transporters. Most enzyme assays (CYPs, kinases, phosphatases, proteases, HDACs) used recombinant protein and specific substrates (fluorescence mostly, some colorimetric and radioactive) and inhibitors, followed by a biochemical separation of substrate and product. All assays for the biochemical HTS were initially run in duplicate at a single concentration (10 uM for CYP450 assays and 25 uM for all others). Assay-chemical combinations meeting a pre-defined threshold (e.g., 30% inhibition and other criteria defined below) were then run in singleton concentration-response format with maximum concentration of 20 uM for CYPs and 50 uM for all others. Each assay was run with positive and negative controls, and concurrent controls on every plate. The follow-up (secondary) screen tested active chemical-pairs in concentration series, as well as a few additional assays not tested in the primary screen, some selected negative inactives, and several cases re-run in the concentration series for confirmatory purposes.
Take `CNC(=S)S`: the compound was called inactive.
On to `COP(=S)(OC)Oc1ccc([N+](=O)[O-])c(C)c1`, for which the result was inactive.
By AC50 is commonly meant the concentration at which the activity in the assay is half-maximal. `CCCN(CCOc1c(Cl)cc(Cl)cc1Cl)C(=O)n1ccnc1`: the half-maximal activity concentration (AC50) is 2540 nM (active).
Turning to `C[Si](Cn1cncn1)(c1ccc(F)cc1)c1ccc(F)cc1`, the AC50 was 10000 nM (active).
On to `CC(C1CC1)C(O)(Cn1cncn1)c1ccc(Cl)cc1` (stereo not given), for which the compound was classed as inactive.
Same read-out and setting: as for `COP(=S)(OC)SCn1nnc2ccccc2c1=O`, the entry is “inactive”.
For `S=C1NCCN1`, the result was inactive.
For the compound `CCOP(=S)(OCC)Oc1ccc2c(C)c(Cl)c(=O)oc2c1`, the result was inactive.
On to `N#Cc1c[nH]cc1-c1cccc2c1OC(F)(F)O2`, for which the AC50 was 254 nM (active).
Consider `COc1nn(CSP(=S)(OC)OC)c(=O)s1`, for which the compound was called inactive.
